Calls of active or inactive are those of the source.
Legend:
[1] = system: Human papillomavirus type 1a protein E7 (residues 44-93); assay: small molecules binding HPV E7 44-93 – biochemical, small-molecule microarray, residues 44-93, 635 nm fluorescence, primary screen (AID 1108); details: fluorescence 635 nm, higher = more signal;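 note: E7 fragment applied at 1 µg/mL in TBST for 1 h at 4 C; score combines spot fluorescence with its signal to noise ratio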
[2] = hepatitis C replication reporter changes, two-sided – Huh7 cells, luciferase reporter, HCV replication inhibitor project, primary screen (AID 1109); details: Huh7 HCV replicon luciferase reporter, 48 h; higher = more signal;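 note: huh7 hepatoma cells harbouring a luciferase neomycin HCV replicon reporter; luciferase luminescence as measure of HCV replicon replication; test concentration not given here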
[3] = target: Left-right determination factor 2 (Homo sapiens) (UniProt O00292); assay: small molecules binding LEFTY2 protein – biochemical, small-molecule microarray, 635 nm fluorescence scan, primary screen (AID 1110); details: higher = more signal
[4] = target: Calmodulin-1 (Homo sapiens) (UniProt P0DP23); assay: small molecules binding calmodulin-1 with EGTA – biochemical, small-molecule microarray, Cy5-labelled CALM1, profiling panel (AID 1111); details: Cy5-CALM1 binding fluorescence, higher = more signal;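 note: labelled calmodulin applied in Tris saline Tween buffer holding calcium plus EGTA and DTT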
[5] = target: Calmodulin-1 (Homo sapiens) (UniProt P0DP23); assay: small molecules binding Ca-loaded calmodulin-1 – biochemical, small-molecule microarray, Cy5-labelled CALM1, plus calcium, artefact control for SMM control-protein annotation, profiling panel (AID 1112); details: Cy5-CALM1 binding fluorescence, higher = more signal;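 note: score merges spot fluorescence with signal to noise from triplicate slides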
[6] = probe aWnt5a binding to arrayed compounds – biochemical, biotinylated probe, 635/667 nm fluorescence, primary screen (AID 1113); details: small-molecule microarray, higher = more signal;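 note: score merges 667 nm fluorescence intensity with signal-to-noise per printed feature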
[7] = probe aShh binding to arrayed compounds – biochemical, biotinylated probe, 635/667 nm fluorescence, primary screen (AID 1114); details: small-molecule microarray, higher = more signal;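 note: probe is biotin-labelled aShh protein from a stem cell growth factor screen; measures binding of labelled protein to compounds printed on the slide; score merges feature fluorescence at 667 nm with signal-to-noise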
[8] = probe aNog binding to arrayed compounds – biochemical, biotinylated probe, 635/667 nm fluorescence, primary screen (AID 1115); details: small-molecule microarray, higher = more signal;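 note: probe is biotinylated aNog protein used at 0.15 µg/mL for 1 h at 4 C; z-score combines 667 nm fluorescence of each spot with its signal to noise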
[9] = target: Torsin-1A-interacting protein 1 (Homo sapiens) (UniProt Q5JTV8); assay: compound microarray binding of lysate hLAP1 – cell lysate, small-molecule microarray, COS7 lysate, 635/667 nm fluorescence, primary screen (AID 1116); details: 635 nm fluorescence, higher = more signal
[10] = target: Alpha-bungarotoxin (Bungarus multicinctus) (UniProt P60615); assay: compounds binding labelled alpha-BTX control protein – biochemical, small-molecule microarray, Alexa647 label, 635/667 nm fluorescence, artefact control for SMM control protein annotation, profiling panel (AID 1117); details: alpha-BTX-A647 binding fluorescence, higher = more signal
Albumin (Bos taurus) = Albumin (Bos taurus) (UniProt P02769); assay: compounds binding labelled BSA control protein – biochemical, small-molecule microarray, Alexa647 label, 635/667 nm fluorescence, artefact control for SMM control protein annotation, profiling panel (AID 1118); details: BSA-A647 binding, fluorescence 635 nm, higher = more signal;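 note: score merges 667 nm emission intensity and signal-to-noise per printed compound spot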
[11] = probe aXIP binding to arrayed compounds – biochemical, NeuroSMM set, 635/667 nm fluorescence, primary screen (AID 1119); details: small-molecule microarray, higher = more signal, called active from +8 up or from −8 down;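 note: probe is the protein aXip251-270 applied at 1 µg/mL to compound-printed slides; binding of probe to printed compounds measured as 667 nm fluorescence plus signal to noise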
[12] = probe aNOTCH3 binding on compound microarray – biochemical, small-molecule microarray, 635/667 nm fluorescence, primary screen (AID 1120); details: higher = more signal;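 note: probe is a biotin-tagged antibody raised against NOTCH3 rather than NOTCH3 protein; score merges spot fluorescence near 667 nm with spot signal to noise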
[13] = probe aNOTCH2 binding on compound microarray – biochemical, small-molecule microarray, 635/667 nm fluorescence, primary screen (AID 1121); details: higher = more signal;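 note: score merges feature fluorescence read at 667 nm with its signal to noise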
[14] = target: Carbonic anhydrase 2 (Homo sapiens) (UniProt P00918); assay: compounds binding carbonic anhydrase 2 – biochemical, small-molecule microarray, Alexa647-labelled CAII, profiling panel (AID 1122); details: CAII-A647 binding fluorescence, higher = more signal
[15] = COS7 lysate on small-molecule microarray, probe aHis, 635 nm (AID 1123); details: COS7 cell lysate, fluorescence, higher = more signal;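 note: z-score combines 667nm fluorescence intensity with signal-to-noise per printed compound spot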
[16] = probe aLAP1 signal on lysate-treated microarray – cell lysate, small-molecule microarray, COS7 lysate, primary screen (AID 1124); details: probe aLAP1, fluorescence, higher = more signal;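 note: lysate comes from COS7 cells expressing LAP1 and is applied at 0.3 µg/mL; score merges spot fluorescence near 667 nm with signal-to-noise over triplicate slides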
Sam68 (KHDRBS1) = assay: compounds binding KHDRBS1 protein – biochemical, small-molecule microarray, 635 nm fluorescence, primary screen (AID 1125); details: higher = more signal;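 note: score merges 667 nm channel intensity with signal to noise over triplicate slides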
[17] = system: Chordin-like protein 2 (CHRDL2); assay: compounds binding chordin-like 2 – biochemical, small-molecule microarray, 635 nm fluorescence, primary screen (AID 1126); details: fluorescence 635 nm, higher = more signal;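 note: printed compound slides probed with Chrdl2 protein at 4 µg/mL for 1 h at 4 C; score merges 667 nm emission intensity with signal to noise over three replicate slides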
[18] = target: Concanavalin-A (Canavalia ensiformis) (UniProt P02866); assay: compounds binding concanavalin A lectin – biochemical, small-molecule microarray, Alexa647 label, 635 nm, artefact control for SMM control protein annotation, primary screen (AID 1127); details: ConA-A647 binding fluorescence, higher = more signal;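 note: z combines 667 nm emission intensity with signal-to-noise across three replicate slides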
Sequence of Concanavalin-A (Canavalia ensiformis) (P02866 whole entry, looked up): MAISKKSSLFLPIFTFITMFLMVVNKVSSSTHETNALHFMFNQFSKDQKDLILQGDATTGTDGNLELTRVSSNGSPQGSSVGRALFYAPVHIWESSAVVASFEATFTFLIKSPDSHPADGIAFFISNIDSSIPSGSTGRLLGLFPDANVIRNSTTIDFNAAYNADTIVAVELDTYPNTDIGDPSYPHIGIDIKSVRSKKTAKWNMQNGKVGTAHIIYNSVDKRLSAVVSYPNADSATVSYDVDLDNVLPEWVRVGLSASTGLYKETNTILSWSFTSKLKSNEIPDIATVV

Sequence of Alpha-bungarotoxin (Bungarus multicinctus) (P60615 whole entry, looked up): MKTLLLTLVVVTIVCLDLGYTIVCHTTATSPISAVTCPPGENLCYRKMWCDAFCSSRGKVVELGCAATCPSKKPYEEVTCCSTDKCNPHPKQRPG
Sequence of Albumin (Bos taurus) (P02769 whole entry, looked up): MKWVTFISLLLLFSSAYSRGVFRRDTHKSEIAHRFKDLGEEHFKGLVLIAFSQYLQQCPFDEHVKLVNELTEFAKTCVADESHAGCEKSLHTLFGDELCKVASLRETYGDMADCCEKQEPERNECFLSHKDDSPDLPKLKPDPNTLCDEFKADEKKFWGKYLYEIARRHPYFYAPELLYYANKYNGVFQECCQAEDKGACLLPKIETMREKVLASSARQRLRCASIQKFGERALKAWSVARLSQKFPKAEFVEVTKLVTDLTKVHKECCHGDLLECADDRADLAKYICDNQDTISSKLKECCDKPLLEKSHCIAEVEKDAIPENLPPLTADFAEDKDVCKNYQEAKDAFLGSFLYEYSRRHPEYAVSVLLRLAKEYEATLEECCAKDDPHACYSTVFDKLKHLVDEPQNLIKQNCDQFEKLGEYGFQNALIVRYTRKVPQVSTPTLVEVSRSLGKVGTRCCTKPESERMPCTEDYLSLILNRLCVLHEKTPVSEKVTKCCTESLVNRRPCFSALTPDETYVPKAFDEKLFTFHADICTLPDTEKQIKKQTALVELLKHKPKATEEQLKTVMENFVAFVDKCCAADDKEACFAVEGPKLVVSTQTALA
Sequence of Torsin-1A-interacting protein 1 (Homo sapiens) (Q5JTV8 whole entry, looked up): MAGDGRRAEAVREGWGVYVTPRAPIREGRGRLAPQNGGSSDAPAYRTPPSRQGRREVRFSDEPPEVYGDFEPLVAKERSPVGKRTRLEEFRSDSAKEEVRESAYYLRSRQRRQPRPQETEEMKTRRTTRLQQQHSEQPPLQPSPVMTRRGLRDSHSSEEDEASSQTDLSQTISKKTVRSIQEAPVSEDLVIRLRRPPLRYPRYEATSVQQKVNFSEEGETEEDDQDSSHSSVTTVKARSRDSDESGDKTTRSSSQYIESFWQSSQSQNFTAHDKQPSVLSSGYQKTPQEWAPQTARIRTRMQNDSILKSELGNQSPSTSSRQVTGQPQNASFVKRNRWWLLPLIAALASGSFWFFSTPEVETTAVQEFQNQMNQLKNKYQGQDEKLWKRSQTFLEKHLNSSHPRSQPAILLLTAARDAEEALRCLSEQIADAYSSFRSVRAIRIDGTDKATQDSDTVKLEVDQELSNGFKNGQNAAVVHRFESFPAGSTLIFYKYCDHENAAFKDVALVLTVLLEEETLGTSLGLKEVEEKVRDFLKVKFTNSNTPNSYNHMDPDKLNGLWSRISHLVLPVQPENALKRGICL
Sequence of Left-right determination factor 2 (Homo sapiens) (O00292 whole entry, looked up): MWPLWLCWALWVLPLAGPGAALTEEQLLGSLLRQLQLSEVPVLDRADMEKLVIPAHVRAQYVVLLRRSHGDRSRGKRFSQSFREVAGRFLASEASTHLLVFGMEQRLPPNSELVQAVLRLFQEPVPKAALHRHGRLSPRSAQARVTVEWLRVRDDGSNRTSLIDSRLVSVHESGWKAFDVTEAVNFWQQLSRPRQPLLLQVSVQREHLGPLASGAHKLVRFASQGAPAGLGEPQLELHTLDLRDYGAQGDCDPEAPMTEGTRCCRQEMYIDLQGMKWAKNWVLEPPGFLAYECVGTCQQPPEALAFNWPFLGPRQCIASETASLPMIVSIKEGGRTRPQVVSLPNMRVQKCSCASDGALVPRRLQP

Question: For `CCCC[C@H]1CN2[C@@H](CC[C@@H](C)[C@@H]2c2ccc(Br)cc2)C(=O)O1`, which composite z-score [1] is on record?
Answer: The composite z-score was 1.01.

Question: What about the z-score [2] of the same molecule?
Answer: The z-score was -1.04.

Question: What about the composite z-score [3] of the same molecule?
Answer: The composite z-score was 0.671.

Question: And the composite z-score [4]?
Answer: The composite z-score was 0.849.

Question: What about the composite z-score [5] of the same molecule?
Answer: Its composite z-score is -0.0228.

Question: What about the composite z-score [6] of the same molecule?
Answer: The composite z-score was -0.158.

Question: What about the composite z-score [7] of the same molecule?
Answer: Its composite z-score is 0.0121.

Question: What about the composite z-score [8] of the same molecule?
Answer: Its composite z-score is -0.188.

Question: What about the composite z-score [9] of the same molecule?
Answer: The composite z-score was 0.755.

Question: What about the composite z-score [10] of the same molecule?
Answer: The composite z-score was 0.678.

Question: And the composite z-score (Albumin (Bos taurus))?
Answer: Its composite z-score is 0.738.

Question: And the composite Z-score [11]?
Answer: The composite Z-score was 0.689 (inactive).

Question: What about the composite z-score [12] of the same molecule?
Answer: Its composite z-score is -0.137.

Question: What about the composite z-score [13] of the same molecule?
Answer: Its composite z-score is -0.183.

Question: And the composite z-score [14]?
Answer: Its composite z-score is 0.397.

Question: And the composite z-score [15]?
Answer: Its composite z-score is 0.615.

Question: And the composite z-score [16]?
Answer: The composite z-score was 1.59.

Question: And the composite z-score (Sam68 (KHDRBS1))?
Answer: The composite z-score was 1.29.

Question: What about the composite z-score [17] of the same molecule?
Answer: The composite z-score was 0.549.

Question: What about the composite z-score [18] of the same molecule?
Answer: Its composite z-score is 0.764.

Question: For `CC1(C)O[C@H]2OC([C@H](O)CON3C(=O)c4ccccc4C3=O)[C@H](O)[C@H]2O1` (stereo not given in full), which composite z-score [1] is on record?
Answer: The composite z-score was -0.0928.

Question: What about the z-score [2] of the same molecule?
Answer: The z-score was -0.585.

Question: What about the composite z-score [3] of the same molecule?
Answer: Its composite z-score is 0.244.

Question: What about the composite z-score [4] of the same molecule?
Answer: The composite z-score was -0.494.

Question: What about the composite z-score [5] of the same molecule?
Answer: The composite z-score was -0.539.

Question: What about the composite z-score [6] of the same molecule?
Answer: The composite z-score was -0.109.

Question: And the composite z-score [7]?
Answer: The composite z-score was -0.27.

Question: What about the composite z-score [8] of the same molecule?
Answer: Its composite z-score is -0.218.

Question: And the composite z-score [9]?
Answer: Its composite z-score is -0.1.

Question: And the composite z-score [10]?
Answer: The composite z-score was -0.0472.

Question: And the composite z-score (Albumin (Bos taurus))?
Answer: Its composite z-score is 0.107.

Question: What about the composite Z-score [11] of the same molecule?
Answer: Its composite Z-score is -0.282 (inactive).

Question: And the composite z-score [12]?
Answer: The composite z-score was -0.135.

Question: And the composite z-score [13]?
Answer: The composite z-score was 0.117.

Question: What about the composite z-score [14] of the same molecule?
Answer: Its composite z-score is 0.341.

Question: And the composite z-score [15]?
Answer: The composite z-score was -0.378.

Question: And the composite z-score [16]?
Answer: The composite z-score was -0.0948.

Question: And the composite z-score (Sam68 (KHDRBS1))?
Answer: The composite z-score was 0.29.

Question: What about the composite z-score [17] of the same molecule?
Answer: Its composite z-score is 0.0988.

Question: And the composite z-score [18]?
Answer: The composite z-score was -0.371.

Question: Which results are given for `COC(=O)[C@H](C)NC(=O)CCC1CC(OC(=O)NCc2cccc3ccccc23)CC2(CCCC(COC(=O)NCCOc3ccccc3)O2)O1` (stereo not given in full)?
Answer: composite z-score [1]: 1.33; z-score [2]: -0.682; composite z-score [3]: 0.43; composite z-score [4]: 1.33; composite z-score [5]: -0.232; composite z-score [6]: -0.251; composite z-score [7]: -0.138; composite z-score [8]: -0.559; composite z-score [9]: 0.347; composite z-score [10]: 0.862; composite z-score (Albumin (Bos taurus)): 0.445; composite Z-score [11]: -0.0662 (inactive); composite z-score [12]: -0.0694; composite z-score [13]: -0.161; composite z-score [14]: 0.295; composite z-score [15]: 1.17; composite z-score [16]: 0.106; composite z-score (Sam68 (KHDRBS1)): 1.23; composite z-score [17]: -0.254; composite z-score [18]: 1.09

Question: For `CC(=O)OC[C@H]1O[C@H](CC=NO[C@@H](C)c2cc(-c3c(C)cc(C)cc3C)no2)C=C[C@@H]1OC(C)=O`, which composite z-score [1] is on record?
Answer: The composite z-score was -0.0612.

Question: And the z-score [2]?
Answer: The z-score was -0.83.

Question: And the composite z-score [3]?
Answer: The composite z-score was -0.111.

Question: And the composite z-score [4]?
Answer: The composite z-score was -0.176.

Question: What about the composite z-score [5] of the same molecule?
Answer: Its composite z-score is 0.0084.

Question: And the composite z-score [6]?
Answer: The composite z-score was -0.208.

Question: What about the composite z-score [7] of the same molecule?
Answer: Its composite z-score is -0.223.

Question: What about the composite z-score [8] of the same molecule?
Answer: Its composite z-score is -0.135.

Question: And the composite z-score [9]?
Answer: Its composite z-score is -0.502.

Question: And the composite z-score [10]?
Answer: The composite z-score was 0.753.

Question: And the composite z-score (Albumin (Bos taurus))?
Answer: The composite z-score was 0.211.

Question: What about the composite Z-score [11] of the same molecule?
Answer: Its composite Z-score is 0.209 (inactive).

Question: What about the composite z-score [12] of the same molecule?
Answer: The composite z-score was -0.0984.

Question: And the composite z-score [13]?
Answer: The composite z-score was -0.0532.

Question: And the composite z-score [14]?
Answer: The composite z-score was -0.273.

Question: What about the composite z-score [15] of the same molecule?
Answer: The composite z-score was -0.447.

Question: What about the composite z-score [16] of the same molecule?
Answer: The composite z-score was 0.234.

Question: And the composite z-score (Sam68 (KHDRBS1))?
Answer: Its composite z-score is -0.177.

Question: And the composite z-score [17]?
Answer: The composite z-score was 0.236.

Question: What about the composite z-score [18] of the same molecule?
Answer: The composite z-score was 0.105.

Question: What does the source list for `C[C@H]1CC[C@H]2C(=O)OC(COc3ccc(C(C)(C)C)cc3)CN2[C@@H]1c1ccc(Br)cc1` (stereo not given in full)?
Answer: composite z-score [1]: 1.1; z-score [2]: 1.1; composite z-score [3]: 0.0037; composite z-score [4]: 0.464; composite z-score [5]: 0.14; composite z-score [6]: -0.277; composite z-score [7]: -0.0709; composite z-score [8]: -0.111; composite z-score [9]: 0.0437; composite z-score [10]: 0.319; composite z-score (Albumin (Bos taurus)): 0.654; composite Z-score [11]: 0.455 (inactive); composite z-score [12]: -0.165; composite z-score [13]: -0.189; composite z-score [14]: 0.267; composite z-score [15]: 1.42; composite z-score [16]: 0.2; composite z-score (Sam68 (KHDRBS1)): 0.961; composite z-score [17]: 0.186; composite z-score [18]: 1.02
